Results: PubChem BioAssay (EPA / NIEHS)
The source made the active and inactive calls. The calls were made as follows: active = hit-call score of the fitted dose curve at least 0.9, where 1 is the maximum; inactive = score below 0.9.

What was measured:
[1] = CEETOX_H295R_PROG: CeeTox H295R High-throughput Steroidogenesis Assay for Progesterone (PROG) (AID 2283442); conditions: actives raise or lower the signal
Summary of the method: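 Progesterone read-out: HPLC-MS/MS on MTBE extracts of conditioned medium after 48 h chemical exposure of forskolin-primed (10 uM, 48 h) H295R cells. Gain or loss of signal was fitted relative to DMSO baseline.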

[2] = read-out: Tumor necrosis factor receptor superfamily member 6 (Homo sapiens) (UniProt P25445); experiment: LTEA_HepaRG_FAS: Life Technologies and Expression Analysis (LTEA) Assay for Fas cell surface death receptor (FAS) using HepaRG (AID 2283447); conditions: mRNA level, 48 h; actives raise or lower the signal
Summary of the method: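 Differentiated HepaRG cells in serum-free induction medium were exposed 48 h to 8 half-log concentrations up to 100 uM in 0.5% DMSO, in duplicate. FAS mRNA was measured by qRT-PCR normalised to ACTB, GAPDH and POLR2A; bidirectional fit versus DMSO.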

[3] = read-out: Fatty acid synthase (Homo sapiens) (UniProt P49327); experiment: LTEA_HepaRG_FASN: Life Technologies and Expression Analysis (LTEA) Assay for Fatty Acid Synthase (FASN) using HepaRG (AID 2283448); conditions: mRNA level, 48 h; actives raise or lower the signal;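 as to AC50: differentiated human HepaRG liver cells in serum-free induction medium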
Summary of the method: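 FASN transcript measured by TaqMan qRT-PCR, normalised to three housekeeping genes, after 48 h chemical exposure of HepaRG cells. Eight-point half-log series from 100 uM in 0.5% DMSO, duplicates; gain or loss fitted against vehicle.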

[4] = read-out: Cyclin Dependent Kinase Inhibitor 1A (CDKN1A), CDKN1A (gene 1026); experiment: LTEA_HepaRG_CDKN1A: Life Technologies and Expression Analysis (LTEA) Assay for Cyclin Dependent Kinase Inhibitor 1A (CDKN1A) using HepaRG (AID 2283450); conditions: mRNA level, 48 h; actives raise or lower the signal
Summary of the method: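 HepaRG, 48 h dosing, 8-pt half-log series from 100 uM top, 0.5% DMSO vehicle, duplicates. Readout: TaqMan qRT-PCR of CDKN1A transcript, housekeeping-normalized (ACTB, GAPDH, POLR2A). Up/down curve fit relative to DMSO.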

[5] = read-out: Cyclin D1 (CCND1), CCND1 (gene 595); experiment: LTEA_HepaRG_CCND1: Life Technologies and Expression Analysis (LTEA) Assay for Cyclin D1 (CCND1) using HepaRG (AID 2283451); conditions: mRNA level, 48 h; actives raise or lower the signal
Summary of the method: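 qRT-PCR (Fluidigm 96.96 array) read-out of transcript level, housekeeping-normalized (ACTB/GAPDH/POLR2A). HepaRG cells, 48 h chemical exposure, 8-point half-log series from 100 uM, 0.5% DMSO vehicle; gain or loss relative to DMSO baseline.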

[6] = read-out: catalase (CAT), CAT (gene 847); experiment: LTEA_HepaRG_CAT: Life Technologies and Expression Analysis (LTEA) Assay for catalase (CAT) using HepaRG (AID 2283452); conditions: mRNA level, 48 h; actives raise or lower the signal
Summary of the method: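 HepaRG cells in serum-free induction medium, 0.5% DMSO vehicle, exposed 48 h in duplicate over 8 half-log concentrations from 100 uM. CAT mRNA measured by qRT-PCR, normalized to ACTB, GAPDH, POLR2A; bidirectional fit versus DMSO.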

[7] = read-out: flavin-containing dimethylaniline monooxygenases 3 (FMO3), FMO3 (gene 2328); experiment: LTEA_HepaRG_FMO3: Life Technologies and Expression Analysis (LTEA) Assay for flavin-containing dimethylaniline monooxygenases 3 (FMO3) using HepaRG (AID 2283453); conditions: mRNA level, 48 h; actives raise or lower the signal
Summary of the method: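 FMO3 transcript quantified by TaqMan qRT-PCR against three housekeeping genes after 48 h chemical exposure of HepaRG cells. Eight-point half-log series, top 100 uM, 0.5% DMSO vehicle; phenobarbital 1mM induction control; up- or down-regulation fitted.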

[8] = read-out: Cytochrome P450 (CYP1A1), CYP1A1 (gene 1543); experiment: LTEA_HepaRG_CYP1A1: Life Technologies and Expression Analysis (LTEA) Assay for Cytochrome P450 (CYP1A1) using HepaRG (AID 2283454); conditions: mRNA level, 48 h; actives raise or lower the signal
Summary of the method: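 qRT-PCR read-out: CYP1A1 transcript normalized to three housekeeping genes, fitted bidirectionally against 0.5% DMSO vehicle baseline. Human HepaRG cells, 48 h chemical exposure, 8-point half-log series topping at 100 uM.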

[9] = read-out: CFLAR gene, CFLAR (gene 8837); experiment: LTEA_HepaRG_CFLAR: Life Technologies and Expression Analysis (LTEA) Assay for CFLAR gene using HepaRG (AID 2283455); conditions: mRNA level, 48 h; actives raise or lower the signal
Summary of the method: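 qRT-PCR read-out (Fluidigm/TaqMan) of CFLAR mRNA, normalized to three housekeeping genes, in differentiated human HepaRG cells after 48 h chemical exposure; 8-point half-log series from 100 uM in 0.5% DMSO; bidirectional curve fitting versus DMSO.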

[10] = read-out: Forkhead box O1 (FOXO1), FOXO1 (gene 2308); experiment: LTEA_HepaRG_FOXO1: Life Technologies and Expression Analysis (LTEA) Assay for Forkhead box O1 (FOXO1) using HepaRG (AID 2283456); conditions: mRNA level, 48 h; actives raise or lower the signal
Summary of the method: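 HepaRG, 48 h exposure, 8-pt half-log series from 100 uM in 0.5% DMSO, duplicates; Fluidigm qRT-PCR mRNA, housekeeping-normalised; bidirectional fit vs DMSO baseline.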

[11] = read-out: growth arrest and DNA damage 45 (GADD45A), GADD45A (gene 1647); experiment: LTEA_HepaRG_GADD45A: Life Technologies and Expression Analysis (LTEA) Assay for growth arrest and DNA damage 45 (GADD45A) using HepaRG (AID 2283458); conditions: mRNA level, 48 h; actives raise or lower the signal
Summary of the method: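 GADD45A expression was measured by TaqMan qRT-PCR against three housekeeping genes (ACTB, GAPDH, POLR2A) after 48 h treatment of HepaRG cells. Eight-point half-log series up to 100 uM in 0.5% DMSO, run in duplicate.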

[12] = read-out: ABC Transporter (ABCB1), ABCB1 (gene 5243); experiment: LTEA_HepaRG_ABCB1: Life Technologies and Expression Analysis (LTEA) Assay for ABC Transporter (ABCB1) using HepaRG (AID 2283460); conditions: mRNA level, 48 h; actives raise or lower the signal
Summary of the method: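 HepaRG, 48 h exposure, 8-pt half-log series from 100 uM, 0.5% DMSO vehicle, duplicates. Readout: ABCB1 transcript by Fluidigm TaqMan qRT-PCR, housekeeping-normalized; bidirectional curve fit vs DMSO baseline.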

[13] = read-out: ABC Transporter (ABCC3), ABCC3 (gene 8714); experiment: LTEA_HepaRG_ABCC3: Life Technologies and Expression Analysis (LTEA) Assay for ABC Transporter (ABCC3) using HepaRG (AID 2283462); conditions: mRNA level, 48 h; actives raise or lower the signal
Summary of the method: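 qRT-PCR read-out of ABCC3 transcript, normalized to three housekeeping genes (ACTB, GAPDH, POLR2A), after 48 h chemical exposure of human HepaRG cells. Eight half-log concentrations, highest 100 uM, in 0.5% DMSO; gain or loss fitted relative to DMSO baseline.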

[14] = read-out: ABC Transporter (ABCB11), ABCB11 (gene 8647); experiment: LTEA_HepaRG_ABCB11: Life Technologies and Expression Analysis (LTEA) Assay for ABC Transporter (ABCB11) using HepaRG (AID 2283463); conditions: mRNA level, 48 h; actives raise or lower the signal
Summary of the method: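 HepaRG, 48 h exposure, 8-pt half-log CRC top 100 uM, 0.5% DMSO vehicle, duplicates. Readout: TaqMan qRT-PCR of ABCB11 mRNA, housekeeping-normalized (ACTB/GAPDH/POLR2A). Bidirectional fit vs DMSO baseline.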

[15] = read-out: ABC Transporter (ABCC2), ABCC2 (gene 1244); experiment: LTEA_HepaRG_ABCC2: Life Technologies and Expression Analysis (LTEA) Assay for ABC Transporter (ABCC2) using HepaRG (AID 2283464); conditions: mRNA level, 48 h; actives raise or lower the signal
Summary of the method: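 qRT-PCR (TaqMan, Fluidigm array) read-out of ABCC2 mRNA, normalized to three housekeeping genes. Differentiated HepaRG cells were treated 48 h in serum-free induction medium with 8-point half-log series from 100 uM in 0.5% DMSO; curves fitted bidirectionally relative to DMSO.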

[16] = read-out: Broad substrate specificity ATP-binding cassette transporter ABCG2 (Homo sapiens) (UniProt Q9UNQ0); experiment: LTEA_HepaRG_ABCG2: Life Technologies and Expression Analysis (LTEA) Assay for ABC Transporter (ABCG2) using HepaRG (AID 2283465); conditions: mRNA level, 48 h; actives raise or lower the signal
Summary of the method: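 HepaRG, 48 h exposure, 8-pt half-log series from 100 uM, 0.5% DMSO vehicle, duplicates. Readout: ABCG2 transcript by qRT-PCR (Fluidigm array), housekeeping-normalized; bidirectional curve fit relative to DMSO baseline.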

[17] = read-out: Forkhead box O3 (FOXO3), FOXO3 (gene 2309); experiment: LTEA_HepaRG_FOXO3: Life Technologies and Expression Analysis (LTEA) Assay for Forkhead box O3 (FOXO3) using HepaRG (AID 2283459); conditions: mRNA level, 48 h; actives raise or lower the signal
Summary of the method: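 qRT-PCR readout of FOXO3 transcript, normalized to three housekeeping genes (ACTB, GAPDH, POLR2A); gain or loss fitted against 0.5% DMSO vehicle. HepaRG cells, 48 h chemical exposure, 8-point half-log series, top 100 uM.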

[18] = read-out: growth arrest and DNA damage 45 (GADD45B), GADD45B (gene 4616); experiment: LTEA_HepaRG_GADD45B: Life Technologies and Expression Analysis (LTEA) Assay for growth arrest and DNA damage 45 (GADD45B) using HepaRG (AID 2283461); conditions: mRNA level, 48 h; actives raise or lower the signal
Summary of the method: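 qRT-PCR read-out (Fluidigm TaqMan, housekeeping-normalized) of mRNA change in human HepaRG cells after 48 h chemical exposure; 8-point curve, top 100 uM, half-log steps, 0.5% DMSO vehicle; gain or loss fitted relative to DMSO baseline.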

Measured: AC50

Fatty acid synthase (Homo sapiens), sequence (P49327 whole entry, looked up): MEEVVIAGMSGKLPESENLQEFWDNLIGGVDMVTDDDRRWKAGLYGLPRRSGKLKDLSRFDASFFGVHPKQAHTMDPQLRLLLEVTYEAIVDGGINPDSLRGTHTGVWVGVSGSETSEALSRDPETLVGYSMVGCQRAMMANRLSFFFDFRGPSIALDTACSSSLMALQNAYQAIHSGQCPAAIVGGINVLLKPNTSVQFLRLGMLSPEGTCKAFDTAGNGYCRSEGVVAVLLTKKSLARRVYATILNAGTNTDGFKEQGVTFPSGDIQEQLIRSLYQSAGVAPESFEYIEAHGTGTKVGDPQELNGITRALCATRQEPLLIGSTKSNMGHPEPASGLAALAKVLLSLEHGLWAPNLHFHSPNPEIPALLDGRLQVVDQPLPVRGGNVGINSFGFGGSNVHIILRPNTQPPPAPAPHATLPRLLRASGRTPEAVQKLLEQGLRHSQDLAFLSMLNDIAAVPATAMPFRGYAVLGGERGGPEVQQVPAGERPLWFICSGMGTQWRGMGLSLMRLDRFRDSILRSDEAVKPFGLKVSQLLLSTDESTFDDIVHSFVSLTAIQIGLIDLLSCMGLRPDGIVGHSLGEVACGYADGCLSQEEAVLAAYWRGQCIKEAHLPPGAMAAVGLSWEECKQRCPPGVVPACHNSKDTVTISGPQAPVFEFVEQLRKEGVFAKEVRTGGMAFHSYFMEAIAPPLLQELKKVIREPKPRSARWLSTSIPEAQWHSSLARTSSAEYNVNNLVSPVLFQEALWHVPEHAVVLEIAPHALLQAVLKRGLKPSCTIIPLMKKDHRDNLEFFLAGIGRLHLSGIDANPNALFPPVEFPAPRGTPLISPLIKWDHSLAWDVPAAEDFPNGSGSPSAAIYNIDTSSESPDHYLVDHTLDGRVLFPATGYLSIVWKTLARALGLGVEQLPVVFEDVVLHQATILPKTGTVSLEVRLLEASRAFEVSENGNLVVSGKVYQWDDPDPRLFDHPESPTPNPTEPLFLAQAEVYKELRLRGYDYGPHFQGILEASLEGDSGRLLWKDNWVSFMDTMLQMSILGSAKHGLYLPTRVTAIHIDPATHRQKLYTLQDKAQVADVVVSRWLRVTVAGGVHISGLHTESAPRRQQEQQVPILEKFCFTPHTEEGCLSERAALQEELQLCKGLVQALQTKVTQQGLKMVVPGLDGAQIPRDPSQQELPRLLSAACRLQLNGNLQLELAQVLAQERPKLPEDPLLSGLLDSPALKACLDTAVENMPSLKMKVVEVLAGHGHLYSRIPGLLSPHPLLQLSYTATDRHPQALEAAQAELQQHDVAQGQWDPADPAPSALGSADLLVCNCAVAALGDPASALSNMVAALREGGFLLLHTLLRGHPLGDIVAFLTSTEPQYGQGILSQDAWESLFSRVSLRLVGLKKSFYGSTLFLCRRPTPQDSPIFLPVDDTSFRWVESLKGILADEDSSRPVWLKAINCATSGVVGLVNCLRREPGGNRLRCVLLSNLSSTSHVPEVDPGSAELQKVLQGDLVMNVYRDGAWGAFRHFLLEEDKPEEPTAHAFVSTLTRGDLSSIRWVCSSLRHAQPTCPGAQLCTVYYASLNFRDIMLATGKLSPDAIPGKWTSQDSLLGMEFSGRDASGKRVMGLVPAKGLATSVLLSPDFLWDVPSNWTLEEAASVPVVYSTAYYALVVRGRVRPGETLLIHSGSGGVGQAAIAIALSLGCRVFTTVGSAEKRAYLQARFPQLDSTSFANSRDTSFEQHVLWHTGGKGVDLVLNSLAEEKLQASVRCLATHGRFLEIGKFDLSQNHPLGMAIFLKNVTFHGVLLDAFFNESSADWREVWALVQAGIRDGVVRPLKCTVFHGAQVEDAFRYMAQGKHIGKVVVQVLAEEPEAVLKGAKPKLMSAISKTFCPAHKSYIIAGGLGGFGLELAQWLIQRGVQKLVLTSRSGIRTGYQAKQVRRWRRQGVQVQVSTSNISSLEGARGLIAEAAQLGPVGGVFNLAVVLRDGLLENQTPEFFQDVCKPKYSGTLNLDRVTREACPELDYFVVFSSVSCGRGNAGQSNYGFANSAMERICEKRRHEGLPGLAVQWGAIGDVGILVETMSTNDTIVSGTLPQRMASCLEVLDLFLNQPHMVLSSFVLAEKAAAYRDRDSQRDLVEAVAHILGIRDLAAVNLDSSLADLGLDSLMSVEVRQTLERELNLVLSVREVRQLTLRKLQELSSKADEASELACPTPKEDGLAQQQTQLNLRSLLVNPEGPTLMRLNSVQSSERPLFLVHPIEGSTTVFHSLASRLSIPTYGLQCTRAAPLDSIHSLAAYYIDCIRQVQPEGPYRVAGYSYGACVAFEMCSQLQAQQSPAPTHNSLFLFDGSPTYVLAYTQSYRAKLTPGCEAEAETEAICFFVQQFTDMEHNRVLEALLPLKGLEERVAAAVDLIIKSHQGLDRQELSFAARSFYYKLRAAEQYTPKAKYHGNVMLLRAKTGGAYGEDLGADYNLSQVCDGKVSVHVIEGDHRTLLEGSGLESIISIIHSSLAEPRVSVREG
Broad substrate specificity ATP-binding cassette transporter ABCG2 (Homo sapiens), sequence (Q9UNQ0 whole entry, looked up): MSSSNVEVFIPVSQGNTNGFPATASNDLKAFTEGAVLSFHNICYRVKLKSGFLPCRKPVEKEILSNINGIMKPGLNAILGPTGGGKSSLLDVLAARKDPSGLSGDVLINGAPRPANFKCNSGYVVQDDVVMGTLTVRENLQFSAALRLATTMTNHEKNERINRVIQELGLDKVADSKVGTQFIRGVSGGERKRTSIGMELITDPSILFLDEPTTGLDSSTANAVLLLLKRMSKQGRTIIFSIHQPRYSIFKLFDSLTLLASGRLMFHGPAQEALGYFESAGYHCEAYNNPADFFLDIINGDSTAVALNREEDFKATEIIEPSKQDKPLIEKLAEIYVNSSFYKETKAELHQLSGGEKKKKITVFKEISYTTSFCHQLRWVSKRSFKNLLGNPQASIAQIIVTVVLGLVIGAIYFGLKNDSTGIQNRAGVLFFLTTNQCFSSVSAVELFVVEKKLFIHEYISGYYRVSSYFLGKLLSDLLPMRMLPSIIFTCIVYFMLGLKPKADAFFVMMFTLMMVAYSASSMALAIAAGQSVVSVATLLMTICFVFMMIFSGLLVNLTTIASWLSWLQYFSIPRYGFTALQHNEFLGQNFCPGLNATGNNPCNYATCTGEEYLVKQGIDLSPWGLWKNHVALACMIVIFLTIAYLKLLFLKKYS

CCOC(=O)C(C)OC(=O)c1cc(Oc2ccc(C(F)(F)F)cc2Cl)ccc1[N+](=O)[O-] (centres undefined)
active: [3] 35.1 µM | [8] 50 µM | [11] 50 µM | [15] 21.9 µM | [16] 19.2 µM
not listed: [17] | [18]
inactive: all other assays above

N#CN=C1SCCN1Cc1ccc(Cl)nc1
not listed: [9] | [12]
inactive: all other assays above

N#Cc1c(Cl)cccc1Cl
active: [8] 50 µM
not listed: [9] | [12]
inactive: all other assays above

CC1(C)CON(Cc2ccccc2Cl)C1=O
active: [8] 50 µM | [12] 9.19 µM | [15] 18.4 µM
not listed: [9] | [17]
inactive: all other assays above
